Assay results: PubChem BioAssay AID1345082 (National Center for Advancing Translational Sciences (NCATS), 2018)
The whole screen tested about 94,000 compounds, of which about 4,000 (4.3%) were called active. Inconclusive results (about 29%) are left out. Calls come from the whole dose curve; as a rule, active = well fitted inhibition curve with a large enough effect; inconclusive = small, poorly fitted or top-dose-only effect; inactive = no such curve, though single readings can be large or run the other way. The entries come from a sample that favours actives as a whole. Where a call stands in place of a potency, no number is given.

Test: Cytotoxic Profiling in NIH 3T3 Cell Line of Diverse Libraries Using Quantitative High-Throughput Screening; note: nearly all actives have a fitted effect of over 55% in size
Conditions: NIH 3T3 viability, CellTiter-Glo ATP luminescence, 48-72 h; series mostly up to 96.7 µM
How it was run: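 Cells were seeded at 400 per well, treated with pin-transferred compound, and kept 48 or 72 hr at 37 °C before CellTiter-Glo addition and luminescence imaging of cellular ATP.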
Potency is the fitted concentration of half-maximal effect.

SMILES | Potency
Cn1ncc2c(C(=O)NCC#N)cc(-c3cccc(C(F)(F)F)c3)nc21 | inactive
CN(CC1CCOCC1)C(=O)Cc1ccsc1 | inactive
O=C(c1ccccc1Cl)N1CC2(Cc3ccccc3NC2=O)C1 | inactive
CC(=O)N1C[C@@H]2CCCN3CCC[C@@H]([C@H]23)[C@H]1CCCC(=O)NCc1cc(F)cc(F)c1 | inactive
O=C(NCc1ccccn1)c1ccc2oc(-c3cccnc3)nc2c1 | inactive
Cn1cccc1C(=O)N1CCCC(c2nc(-c3ccccc3)no2)CCNC(=O)CC1 (stereo unspecified) | inactive
CC(C)c1ccc(CNC(=O)CCn2ccn3nc4c(c3c2=O)CCCC4)cc1 | inactive
Cc1cccc(C)c1-c1nc(C(=O)NCc2ccc(F)cc2)n2ccccc12 | inactive
CCn1ccc(C(=O)NCC2CCCCC(=O)N2)n1 (stereo unspecified) | inactive
CCn1cc(C(=O)N2CC(COC)C3(CCNCC3)C2)cn1 (stereo unspecified) | inactive
O=C1CCN(C(=O)Cc2c[nH]c3ccccc23)CCCCCCN1 | inactive
CCN(C1CCOCC1)C1CN(C(=O)C2CC2)C1 | inactive
O=C(CCc1conc1-c1ccccc1)NCc1ccco1 | inactive
COC[C@@H]1[C@@H](NC(=O)Cc2nn(C)c(=O)c3ccccc23)[C@@H]2CCO[C@H]12 | inactive
C[S+](=O)([O-])N1Cc2ccccc2OC2(CCN(C(=O)Cc3cccc(O)c3)CC2)C1 | inactive
O=C(NCC1CCOCC1)C1COc2ccccc2O1 (stereo unspecified) | inactive
COc1ccc(-c2nc(CN3CCOC(CN)C3)c(C)o2)c2ccccc12 (stereo unspecified) | 25.1 µM (active)
NCc1ccc(-c2cncnc2)cc1 | inactive
O=C(C1CCC1)N1CCC(Oc2cccnc2)C1 (stereo unspecified) | inactive
O=c1n(CCN2CCN([S+](=O)([O-])c3cccs3)CC2)nc2n1CCCC2 | inactive
Cc1nc2c(c(-c3ccc(Cl)cc3)n1)CCN([S+](=O)([O-])c1c(C)noc1C)CC2 | inactive

SMILES | Potency
O=[S+]([O-])(c1cccs1)N1CCN(c2nccc(Nc3ccccc3F)n2)CC1 | 25.1 µM (active)
O=C(CCNc1cnc2cnccn12)NC1CCN(Cc2ccccc2)CC1 | inactive
COc1ccccc1C(=O)N1CCc2nnc([C@@H]3C[C@@H](O)CN3C)n2CC1 | inactive
Cc1ncc(C(=O)N2C[C@@H](C(=O)O)[C@H](c3ccc4c(c3)OCO4)C2)c(C)n1 | inactive
Cc1ccc2[nH]c(=O)c(CCC(=O)NCc3ccncc3)cc2c1 | inactive
COc1cc(NC(=O)Cn2nc3n(c2=O)CCCCC3)cc(OC)c1OC | inactive
O=C1CCCN1CCCN1C(=O)[C@@H]2C[C@@H](O)CN2C2(CN(C3CCOCC3)C2)C1=O | inactive
O=C(c1ccccn1)N1CCn2c(nnc2C2CCCNC2)C1 (stereo unspecified) | inactive
COc1ccc2[nH]c(C(=O)N3C[C@@H](Oc4ccccc4)C[C@H]3C(=O)N3CCCC3)cc2c1 | inactive
COCCNC(=O)C1CCCN(Cc2cccc(-c3cccs3)c2)C1 (stereo unspecified) | inactive
CC1=C[C@@H](CN2CCN(CCO)CC2)[C@H](C(C)C)C[C@H]1Cc1nnc(-c2ccc(C)cc2)o1 | 39.8 µM (active)
COc1ccc(CNC(=O)C[C@@H]2CCNC[C@@H]2Cc2cc(-c3ccc(C(C)(C)C)cc3)on2)cc1OC | 25.1 µM (active)
Cc1nc(N2CCC(NCCNc3ccncc3C)CC2)c2ccsc2n1 | 44.7 µM (active)
Nc1nc(CCCNC(=O)C2NCCc3[nH]cnc32)cs1 (stereo unspecified) | inactive
COc1ccc(-c2cc(N3CCCN(C(=O)c4ccc(C)cc4)CC3)n[nH]2)cc1 | inactive
COc1ccc(CN2CCC3(CC2)OCCN(Cc2ccccc2F)C3=O)cc1O | inactive
O=C(C1CCCN(Cc2cccc(-c3ccc(F)cc3F)c2)C1)N1CCN(Cc2ccccc2)CC1 (stereo unspecified) | 39.8 µM (active)
COc1ccc(OCC2CCN(CC3(O)CCCNC3)CC2)cc1 (stereo unspecified) | 44.7 µM (active)
O=C(NCc1ccncc1)C1CC(=O)N(c2n[nH]c3ccccc23)C1 (stereo unspecified) | inactive
C=CCOC(=O)Nc1nc2c(s1)C[C@@H]1[C@](C)(CO)[C@H](O)CC[C@@]1(C)[C@@H]2CC(=O)N(CC)CC | inactive
Cc1noc(C)c1-c1nccc2c(=O)cc(N3CCOCC3)oc12 | 100 µM (active)

SMILES | Potency
CCOCCNC(=O)C1CCCCN1Cc1ccc(-c2cc(F)ccc2OC)cc1 (stereo unspecified) | 39.8 µM (active)
CN1CCCCCCN(C(=O)C2CCC2)[C@H]2CCC[C@H]2C1=O | inactive
CCN1c2cc(C(=O)Nc3ccc(F)c(Cl)c3)ccc2C(=O)N2CCCCC21 (stereo unspecified) | 25.1 µM (active)
O=C(NCCc1ccccc1)c1ccc2nnc(-c3cccc(C(F)(F)F)c3)n2c1 | 39.8 µM (active)
CCOc1ncccc1CNC(=O)c1cc(S(N)(=O)=O)ccc1F | inactive
CCCc1nnc(C[C@@H]2C[C@@H](C(C)C)[C@H](CN3CCC[C@H]3CO)C=C2C)o1 | 50.1 µM (active)
CCC(CC)NC(=O)C1Cn2cccc2C(=O)N1Cc1cccnc1 (stereo unspecified) | inactive
CCNC(=O)N[C@H]1CC[C@]2(C)CC[C@@H]([C@H](C)C(=O)NCc3ccco3)[C@H](O)[C@H]2[C@@H]1C | inactive
COCCN1CCC2(CCC1=O)CCN(C(=O)Nc1cc(Cl)ccc1C)CC2 | inactive
CC(=O)c1ccc(NC(=O)N2CCc3c(nc(-c4ccc(F)cc4)[nH]c3=O)C2)cc1 | inactive
COCc1nncn1C1CCN(C(=O)c2ccccc2F)CC1 | inactive
CC1=C[C@@H](CNCC(C)C)[C@H](C(C)C)C[C@H]1Cc1nc2c(C)cccc2[nH]1 | 39.8 µM (active)
O=C(NCc1cccc(C(F)(F)F)c1)c1nn(CCOc2ccccc2)c2c1CNCC2 | 15.8 µM (active)
N#Cc1cccc(CN2CCCN(S(=O)(=O)c3ccccc3)CCC(=O)NCC2)c1 | inactive
CC(=O)N1CCC(N2CCC[C@H]2c2nc(-c3ccc(-c4cncnc4)nc3)no2)CC1 | inactive
CC(C)(C)CC(=O)Nc1ccc2c(N3CCOCC3)ncnc2c1 | inactive
Cc1ccccc1CNC(=O)CN1C(=O)C2(CCNCC2)Nc2ccccc21 | inactive
CNC(=O)N1CCc2nc(N3CCOCC3)[nH]c(=O)c2CC1 | inactive
OC1(CN2CCC(CCn3cccn3)CC2)CNCCOC1 (stereo unspecified) | inactive
